This passage reports Potency results from PubChem BioAssay (NCATS).

Records with an inconclusive call do not appear. Where a call stands in place of a potency, no number is given. Calls of active or inactive are those of the source. Calls follow the shape of the dose curve; as a rule, active = well fitted inhibition curve with a large enough effect; inconclusive = small, poorly fitted or top-dose-only effect; inactive = flat fitted curve, though single readings scatter.
Potency is read from the fitted curve at half-maximal effect.

The test system of the first experiment is CP269. In words: qHTS profiling for inhibitors of Plasmodium falciparum proliferation (AID 504749). Also: nearly all actives have a fitted effect of over 60% in size. The note with it: P. falciparum in erythrocytes, SYBR Green DNA, 72 h; series mostly up to 28.7 µM. A digest of the protocol: (§1)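 SYBR Green fluorescence of parasite DNA, read after lysis and overnight dark incubation, measured growth over 72 h in erythrocyte culture at 0.3% parasitemia and 2.5% hematocrit. Data normalised to DMSO and 0.29 uM artemisinin, with plate-drift correction.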
As for `C=C(C)C1CC=C(C)CC1` (stereo not drawn), the Potency result is “inactive”.
Still for that read-out and setting: the result for `F[Si-2](F)(F)(F)(F)F` reads “inactive”; that for `CC1=CC(=O)NS(=O)(=O)O1`, “inactive”.
The same measure, in the same setting: in the case of `O=C(O)c1ccc(OCCn2ccnc2)cc1` it was “inactive”; in that of `CO`, “inactive”.
Still for that read-out and setting: in the case of `C[C@H](CCC(=O)O)[C@H]1CC[C@H]2[C@@H]3CC[C@@H]4C[C@H](O)CC[C@]4(C)[C@H]3C[C@H](O)[C@]12C` it was “inactive”.
Turning to `CC1=CC(=C(c2ccc(N)cc2)c2ccc(N)cc2)C=CC1=N`, the Potency was 4260 nM (active).
The same measure, in the same setting: in the case of `O=C(/C=C/c1cccc(F)c1)NC1CC1` it was “inactive”; in that of `CC(CC=O)CCCC(C)(C)O` (stereo not drawn), “inactive”; in that of `CC(C)O`, “inactive”.
Same read-out and setting: in the case of `CCCc1ccc(C(=O)O)cc1` it was “inactive”.
With `O=C(O)Cc1cc(I)c(Oc2ccc(O)c(I)c2)c(I)c1`, the Potency result was “inactive”.
Same read-out and setting: the result for `NCC[C@H](O)C(=O)N[C@@H]1C[C@H](N)[C@@H](O[C@H]2O[C@H](CN)CC[C@H]2N)[C@H](O)[C@H]1O[C@H]1O[C@H](CO)[C@@H](O)[C@H](N)[C@H]1O` reads “inactive”.
The same measure, in the same setting: in the case of `NC(=O)[C@@H]1CCCN1C(=O)[C@H](Cc1cnc[nH]1)NC(=O)[C@@H]1CCC(=O)N1` it was “inactive”; in that of `OC[C@H]1O[C@@](CO)(O[C@H]2O[C@H](CO)[C@@H](O)[C@H](O)[C@H]2O)[C@@H](O)[C@@H]1O`, “inactive”.
Still for that read-out and setting: the result for `Cc1c(Cl)cccc1Nc1ncccc1C(=O)O` reads “inactive”.
As to `CC(/C=C/C=C(\C)C(=O)O[C@@H]1O[C@H](CO[C@@H]2O[C@H](CO)[C@@H](O)[C@H](O)[C@H]2O)[C@@H](O)[C@H](O)[C@H]1O)=C\C=C\C=C(C)\C=C\C=C(/C)C(=O)O[C@@H]1O[C@H](CO[C@@H]2O[C@H](CO)[C@@H](O)[C@H](O)[C@H]2O)[C@@H](O)[C@H](O)[C@H]1O`, the Potency result is “inactive”.
The same measure, in the same setting: in the case of `CC(C)[C@@H](N)C(=O)O` it was “inactive”; in that of `O=C(NCCNCC(O)COc1ccc(O)cc1)N1CCOCC1` (stereo not drawn), “inactive”; in that of `O=S(=O)(O)CC(S)CS` (stereo not drawn), “inactive”.
On the same count and under the same terms, in the case of `NCCN` it was “inactive”.
Take `O=S(=O)(O)CCCS(=O)(=O)O`: the Potency result is “inactive”.
With `O=C(Nc1ccc(O)cc1)c1ccccc1O`, the Potency result is “inactive”.
On the same count and under the same terms, in the case of `CCOC(=O)c1cc(-c2ccccc2)nc2ccc(C)cc12` it was “inactive”; in that of `C=CC(C)(O)CC/C=C(\C)CCC=C(C)C` (stereo not drawn), “inactive”; in that of `O=C(O)COc1ccccc1/C=N/NC(=O)c1ccncc1`, “inactive”.
Same read-out and setting: the result for `OC[C@H]1O[C@@H]2O[C@H]3[C@H](O)[C@@H](O)[C@@H](O[C@H]4[C@H](O)[C@@H](O)[C@@H](O[C@H]5[C@H](O)[C@@H](O)[C@@H](O[C@H]6[C@H](O)[C@@H](O)[C@@H](O[C@H]7[C@H](O)[C@@H](O)[C@@H](O[C@H]1[C@H](O)[C@H]2O)O[C@@H]7CO)O[C@@H]6CO)O[C@@H]5CO)O[C@@H]4CO)O[C@@H]3CO` reads “inactive”.
Still for that read-out and setting: the result for `CN=C1C=CC(=C(c2ccc(N(C)C)cc2)c2ccc(N(C)C)cc2)C=C1` reads 849 nM (active).
For the compound `CN(Cc1ccccc1)Cc1ccccc1`, the Potency result was “inactive”.
As to `O=C1NCCN1c1ncc([N+](=O)[O-])s1`, the Potency entry was “inactive”.
In the case of `CC(=O)Oc1cc(C(F)(F)F)ccc1C(=O)O`, the Potency entry was “inactive”.
The same measure, in the same setting: the result for `O=[N+]([O-])c1c(Cl)cccc1-c1c[nH]cc1Cl` reads “inactive”.
For the compound `CC(=O)Nc1c(I)c(C(=O)O)c(I)c(N(C)C(C)=O)c1I`, the Potency entry is “inactive”.
On to `O=C1N=C2SCCN2C(=O)C1Cc1ccc(Cl)cc1` (stereo not drawn), for which the Potency result is “inactive”.
Consider `O=C(O)Cc1nn(Cc2ccc(Br)cc2F)c(=O)c2ccccc12`, for which the Potency entry was “inactive”.
Same read-out and setting: in the case of `CCC(C(=O)NC(N)=O)c1ccccc1` (stereo not drawn) it was “inactive”.
Take `CC(CCc1ccc(O)cc1)NCC(O)c1ccc(O)cc1` (stereo not drawn): the Potency entry was “inactive”.
On the same count and under the same terms, in the case of `CC/C=C\C/C=C\C/C=C\C/C=C\C/C=C\CCCC(=O)O` it was “inactive”; in that of `CC1(C)S[C@@H]2[C@H](NC(=O)C3(N)CCCCC3)C(=O)N2[C@H]1C(=O)O`, “inactive”.

A further experiment has as its system CP286. The description is as above. Conditions: P. falciparum in erythrocytes, SYBR Green DNA, 72 h; series mostly up to 28.7 µM. The essentials:
as §1
Turning to `C=C(C)C1CC=C(C)CC1` (stereo not drawn), the Potency result was “inactive”.
Still for that read-out and setting: in the case of `F[Si-2](F)(F)(F)(F)F` it was “inactive”; in that of `CC1=CC(=O)NS(=O)(=O)O1`, “inactive”; in that of `O=C(O)c1ccc(OCCn2ccnc2)cc1`, “inactive”.
On the same count and under the same terms, the result for `CO` reads “inactive”; that for `C[C@H](CCC(=O)O)[C@H]1CC[C@H]2[C@@H]3CC[C@@H]4C[C@H](O)CC[C@]4(C)[C@H]3C[C@H](O)[C@]12C`, “inactive”; that for `CC1=CC(=C(c2ccc(N)cc2)c2ccc(N)cc2)C=CC1=N`, 1410 nM (active).
Turning to `O=C(/C=C/c1cccc(F)c1)NC1CC1`, the Potency result was “inactive”.
Regarding `CC(CC=O)CCCC(C)(C)O` (stereo not drawn), the Potency result is “inactive”.
The same measure, in the same setting: the result for `CC(C)O` reads “inactive”; that for `CCCc1ccc(C(=O)O)cc1`, “inactive”.
Still for that read-out and setting: in the case of `O=C(O)Cc1cc(I)c(Oc2ccc(O)c(I)c2)c(I)c1` it was “inactive”; in that of `NCC[C@H](O)C(=O)N[C@@H]1C[C@H](N)[C@@H](O[C@H]2O[C@H](CN)CC[C@H]2N)[C@H](O)[C@H]1O[C@H]1O[C@H](CO)[C@@H](O)[C@H](N)[C@H]1O`, “inactive”.
On the same count and under the same terms, in the case of `NC(=O)[C@@H]1CCCN1C(=O)[C@H](Cc1cnc[nH]1)NC(=O)[C@@H]1CCC(=O)N1` it was “inactive”; in that of `OC[C@H]1O[C@@](CO)(O[C@H]2O[C@H](CO)[C@@H](O)[C@H](O)[C@H]2O)[C@@H](O)[C@@H]1O`, “inactive”.
Consider `Cc1c(Cl)cccc1Nc1ncccc1C(=O)O`, for which the Potency result was “inactive”.
Still for that read-out and setting: in the case of `CC(/C=C/C=C(\C)C(=O)O[C@@H]1O[C@H](CO[C@@H]2O[C@H](CO)[C@@H](O)[C@H](O)[C@H]2O)[C@@H](O)[C@H](O)[C@H]1O)=C\C=C\C=C(C)\C=C\C=C(/C)C(=O)O[C@@H]1O[C@H](CO[C@@H]2O[C@H](CO)[C@@H](O)[C@H](O)[C@H]2O)[C@@H](O)[C@H](O)[C@H]1O` it was “inactive”; in that of `CC(C)[C@@H](N)C(=O)O`, “inactive”; in that of `O=C(NCCNCC(O)COc1ccc(O)cc1)N1CCOCC1` (stereo not drawn), “inactive”.
As to `O=S(=O)(O)CC(S)CS` (stereo not drawn), the Potency entry was “inactive”.
In the case of `NCCN`, the Potency entry was “inactive”.
On the same count and under the same terms, in the case of `O=S(=O)(O)CCCS(=O)(=O)O` it was “inactive”.
On the same count and under the same terms, in the case of `O=C(Nc1ccc(O)cc1)c1ccccc1O` it was “inactive”; in that of `CCOC(=O)c1cc(-c2ccccc2)nc2ccc(C)cc12`, “inactive”; in that of `C=CC(C)(O)CC/C=C(\C)CCC=C(C)C` (stereo not drawn), “inactive”.
Still for that read-out and setting: in the case of `O=C(O)COc1ccccc1/C=N/NC(=O)c1ccncc1` it was “inactive”; in that of `OC[C@H]1O[C@@H]2O[C@H]3[C@H](O)[C@@H](O)[C@@H](O[C@H]4[C@H](O)[C@@H](O)[C@@H](O[C@H]5[C@H](O)[C@@H](O)[C@@H](O[C@H]6[C@H](O)[C@@H](O)[C@@H](O[C@H]7[C@H](O)[C@@H](O)[C@@H](O[C@H]1[C@H](O)[C@H]2O)O[C@@H]7CO)O[C@@H]6CO)O[C@@H]5CO)O[C@@H]4CO)O[C@@H]3CO`, “inactive”.
Take `CN=C1C=CC(=C(c2ccc(N(C)C)cc2)c2ccc(N(C)C)cc2)C=C1`: the Potency was 199 nM (active).
Same read-out and setting: the result for `CN(Cc1ccccc1)Cc1ccccc1` reads “inactive”; that for `O=C1NCCN1c1ncc([N+](=O)[O-])s1`, “inactive”.
The same measure, in the same setting: the result for `CC(=O)Oc1cc(C(F)(F)F)ccc1C(=O)O` reads “inactive”; that for `O=[N+]([O-])c1c(Cl)cccc1-c1c[nH]cc1Cl`, “inactive”; that for `CC(=O)Nc1c(I)c(C(=O)O)c(I)c(N(C)C(C)=O)c1I`, “inactive”.
On to `O=C1N=C2SCCN2C(=O)C1Cc1ccc(Cl)cc1` (stereo not drawn), for which the Potency entry is “inactive”.
The same measure, in the same setting: the result for `O=C(O)Cc1nn(Cc2ccc(Br)cc2F)c(=O)c2ccccc12` reads “inactive”; that for `CCC(C(=O)NC(N)=O)c1ccccc1` (stereo not drawn), “inactive”.
Same read-out and setting: the result for `CC(CCc1ccc(O)cc1)NCC(O)c1ccc(O)cc1` (stereo not drawn) reads “inactive”; that for `CC/C=C\C/C=C\C/C=C\C/C=C\C/C=C\CCCC(=O)O`, “inactive”.
Same read-out and setting: the result for `CC1(C)S[C@@H]2[C@H](NC(=O)C3(N)CCCCC3)C(=O)N2[C@H]1C(=O)O` reads “inactive”.
